36 compounds from PubChem BioAssay (NCI) can be followed below.

The panel holds about 83,000 compounds, 20% with a hit somewhere; the sample as a whole holds those more often.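 How to read the values: 0–100, growth inhibition (40 = 60% inhibited); 0, no net growth; -100 to 0, cell death (-40 = 40% of starting cells died; -100 = all dead).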 Values without a mark were called inactive. Activity calls are given as the source filed them. The calls were made as follows: active = growth percent below 10; inactive = the rest.

This experiment has as its system MDA-MB-468 breast. Nature of the experiment: NCI-60 one-dose screen, 48 h (100 = growth as untreated, 0 = no growth, -100 = all killed). The following applies: 10 µM unless noted.
For `C=C(CNCCO)[C@@H]1CC[C@]2(CO)CC[C@]3(C)[C@H](CC[C@@H]4[C@@]5(C)CCC(N)C(C)(C)[C@@H]5CC[C@]43C)[C@@H]12` (stereo partly specified), the growth was -40.9% (active).

On to `Cc1ccc(NC2=C(Cl)C(=O)c3nc(C)ccc3C2=O)c(C)c1`, for which the growth is -70.2% (active).

As for `O=C1CC(c2ccc(O)c(O)c2)Oc2cc(O)c([C@@H]3O[C@H](CO)[C@@H](O)[C@H](O)[C@H]3O)c(O)c21` (stereo partly specified), the growth is 106%.

For `Cc1cc2c(C(C)C)c(O)c(O)c(C=Nc3ccccc3[N+](=O)[O-])c2c(O)c1-c1c(C)cc2c(C(C)C)c(O)c(O)c(C=Nc3ccccc3[N+](=O)[O-])c2c1O`, the growth is 80.5%.

For `Cn1cc(-c2nc(-c3c[nH]c4ncc(F)cc34)cs2)c2cccnc21`, the growth was -0.356% (active).

`Nc1nc2c(c(=O)[nH]1)C1(C(=O)Nc3ccccc31)c1c(nc(N)[nH]c1=O)N2`: the growth was 101%.

Regarding `Sc1ccc(Nc2c3ccccc3nc3ccccc23)cc1`, the growth was 44.1%.

As for `C[C@]12CCC(=O)C=C1CCC1C2[C@@H](O)C[C@@]2(C)C1CC[C@]2(O)C(=O)COC(=O)CCC(=O)O` (stereo partly specified), the growth is 109%.

Regarding `C=CCNC(=S)NNc1ccc([N+](=O)[O-])cn1`, the growth is 98.7%.

In the case of `Cc1ccc(Nc2ccc(Nc3ccc(C)cc3)c3c2C(=O)c2cccc(O)c2C3=O)cc1`, the growth is 83.3%.

Turning to `CCN(CCO)CCC(=O)c1ccc([N+](=O)[O-])cc1`, the growth was 98.1%.

With `CCC(C)(C)C1CCC(O)CC1` (stereo unspecified), the growth was 104%.

As for `COc1ccc(C2=Cc3ccc(OC(C)=O)cc3OC2)cc1`, the growth is 67.4%.

`COc1ccc(/C=C/C(=O)c2cccc(B(O)O)c2)cc1O`: the growth is 34.9%.

Consider `O=C1OC[C@H]2[C@H](c3ccc(O)c(O)c3)c3cc(O)c(O)cc3C[C@H]12`, for which the growth was 93.3%.

In the case of `COc1cc(C(=O)N2N=C(c3ccc(S(C)(=O)=O)cc3)CC2c2ccco2)cc(OC)c1OC` (stereo unspecified), the growth is 36.7%.

With `COc1cc2oc(-c3cccc(NC(=O)c4ccccc4)c3)cc(=O)c2c(OC)c1OC`, the growth was 84.2%.

For `COC1=C(C)C(=O)c2c(c(CCCl)c3n2CCC3O)C1=O` (stereo unspecified), the growth was 91.5%.

For the compound `O=C(NCCNc1cc(-c2cn(-c3ccccc3)nc2-c2cccc(O)c2)ccn1)Nc1cc(C(F)(F)F)cc(C(F)(F)F)c1`, the growth is 93.6%.

For `Cc1ccc(-c2c3c(N)c4c(nc3nc3c2c(C)nn3-c2ccccc2)CCC4)cc1`, the growth was 53%.

On to `CCOc1cc2ncc(C#N)c(Nc3ccc(F)c(Cl)c3)c2cc1NC(=O)/C=C/CN(C)C`, for which the growth is -43.9% (active).

On to `COc1cc(OC)c(S(N)(=O)=O)cc1C(=O)/C=C/c1ccc(Cl)cc1`, for which the growth was -57.8% (active).

Take `CCOc1ccc(NC(=O)Nc2ccc(OCC)cc2)cc1`: the growth was 106%.

Regarding `COc1ccc(-c2cc(-c3ccccc3)nc(NCCNc3ccnc4cc(Cl)ccc34)n2)cc1`, the growth was -73.7% (active).

In the case of `C#Cc1nc(/C=C/CCCCCCC(=O)NO)cs1`, the growth is 54.8%.

As to `CSCc1ncc(-c2ccc(C(F)(F)F)cc2)c(NC2CCCCCC2)n1`, the growth is 85.7% [25 µM].

Regarding `NC(=O)c1cc(-c2ccc3ncnc(N4CCc5cc(F)c(Cl)cc54)c3c2)cnc1N`, the growth was -35.3% (active).

As for `Cc1cc(C2=NNC(=O)Cc3cc4c(cc32)OCCO4)cc(C)c1N`, the growth was 9.52% (active).

Take `COc1ccc(S(=O)(=O)n2ccc(-c3ccc4c(c3)CCC(C)(C)O4)n2)cc1OC`: the growth is 28.4%.

Take `C=C(C)c1ccc(/C=N/NC(N)=S)cc1`: the growth is 70.6%.

On to `Cc1c(O)cc(-c2cnc(N/N=C/c3ccccc3)s2)c(O)c1C`, for which the growth is 61.6%.

For the compound `CCN(CC)c1ccc(C(=C2C=CC(=[N+](CC)Cc3cccc(S(=O)(=O)O)c3)C=C2)c2ccc(N(CC)Cc3cccc(S(=O)(=O)O)c3)cc2)cc1`, the growth was 12.1%.

Regarding `COc1ccc(C2c3[nH]c4ccc(Cl)cc4c3CCN2c2oc(CO)nc2C#N)cc1` (stereo unspecified), the growth was 25.2%.

For `CNC(=O)c1[nH]cc(-c2ccc(OC)cc2)c1-c1cc(OC)c2c(c1OC)OCO2`, the growth was 97.7%.

For the compound `O=C(CCCC(=O)Nc1ccc(Cn2nnc3cc(Cl)c(Cl)cc32)cc1)Nc1ccc(CN2N=NC3C=C(Cl)C(Cl)=CC32)cc1` (stereo unspecified), the growth was 59.1%.

On to `C=C(CNCCc1ccc(O)cc1)[C@@H]1CC[C@]2(COC3CCCCO3)CC[C@]3(C)[C@H](CC[C@@H]4[C@@]5(C)CCC(NCCO)C(C)(C)[C@@H]5CC[C@]43C)[C@@H]12` (stereo partly specified), for which the growth is -80.1% (active).
